# Source: PubChem BioAssay AID651710 (Broad Institute, 2012)
# Several values for one entry are separate records, joined by “and”; a condition that tells them apart may be missing. Equal entries are not always repeated. The campaign covered roughly 360,000 compounds. About 1,600 (0.44%) were called active.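 How the source made its calls: active means every replicate showing at least 50% inhibition; inconclusive means mean inhibition at least 50% but not in every replicate; inactive means the rest.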 This excerpt belongs to a sample that is enriched for actives. Some structures have more than one record in an assay (separate samples or runs), and their calls can disagree.
# Biological target: DNA repair protein RAD52 homolog (Homo sapiens) (UniProt P43351)
# Assay: blockers of RAD52 strand annealing activity – biochemical, FRET, single point, set 2, primary screen (AID 651710)
# Conditions: recombinant RAD52 DNA annealing, FRET fluorescence; at 18.7 µM; stronger effect = higher value
# Chain of DNA repair protein RAD52 homolog (Homo sapiens) (P43351 whole entry, looked up): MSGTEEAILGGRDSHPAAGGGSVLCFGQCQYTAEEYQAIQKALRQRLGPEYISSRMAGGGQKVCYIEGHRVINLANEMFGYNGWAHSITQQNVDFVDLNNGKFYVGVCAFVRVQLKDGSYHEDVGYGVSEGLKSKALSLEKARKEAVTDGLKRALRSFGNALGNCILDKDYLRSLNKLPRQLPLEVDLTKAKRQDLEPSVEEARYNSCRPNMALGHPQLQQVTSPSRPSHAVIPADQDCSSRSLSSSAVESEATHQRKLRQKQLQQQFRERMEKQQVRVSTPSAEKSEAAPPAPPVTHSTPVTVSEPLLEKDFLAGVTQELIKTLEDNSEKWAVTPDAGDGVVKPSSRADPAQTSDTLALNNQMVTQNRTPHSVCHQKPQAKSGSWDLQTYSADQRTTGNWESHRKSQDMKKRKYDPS
row,Structure (SMILES),inhibition
1,C/C=C/c1ccc(C2[C@H]3CNC[C@@H]2N3Cc2cccc(OC)c2)cc1 (stereo partly specified),-8.08% (inactive)
2,CCN(CC)CCN(C(=O)c1ccc(N2C(=O)CCC2=O)cc1)c1nc2cc3c(cc2s1)OCO3,40.8% (inactive)
3,O=C(NCCCN1CCOCC1)c1cn(-c2ccccc2)nc1-c1ccc(F)cc1,-2.27% (inactive)
4,Cc1cccc(NC(=O)NC2(C)CCS(=O)(=O)C2)c1 (stereo unspecified),-1.1% (inactive)
5,OC[C@H]1[C@H](c2ccc(-c3cccnc3)cc2)[C@H]2CN(Cc3ccccn3)CCCCN21,-13.2% (inactive)
6,CO[C@H]1CN(C)C(=O)c2cc(NC(=O)Nc3ccccc3)ccc2OC[C@@H](C)N(C(=O)Nc2c(C)noc2C)C[C@@H]1C,8.84% (inactive)
7,O=C(NCCN1CCN(Cc2ccccc2)CC1)c1cc2c(=O)[nH]c3ccccc3c2s1,-32.4% (inactive)
8,COc1ccc(NC(=O)N(C)C[C@@H]2Oc3ccc(NC(=O)CCC(F)(F)F)cc3C(=O)N([C@@H](C)CO)C[C@H]2C)cc1,-4.28% (inactive)
9,Cc1ccc2c(c1)C1CN(C)CCC1N2S(=O)(=O)c1ccc(Oc2ccc([N+](=O)[O-])cc2)cc1 (stereo unspecified),57.3% (active)
10,CCCNC(=O)C[C@H]1C[C@H]2c3cc(NC(=O)NC4CCCCC4)ccc3O[C@H]2[C@H](CO)O1,3.19% (inactive)
11,Fc1ccc(-c2ccc(NCCN3CCOCC3)nn2)cc1,-7.71% (inactive)
12,CCN1CCN(CCNC(=O)c2ccc(/C=C3/Sc4ccccc4N(Cc4cccc(C)c4)C3=O)cc2)CC1,51.6% (active)
13,Cc1cc2oc3ccc(NCCC4CCCN4C)cc3c(=O)c2cc1C (stereo unspecified),60.4% (active)
14,CO[C@@H]1CN(C)C(=O)c2cc(NC(=O)C3CC3)ccc2OC[C@@H](C)N(Cc2ccc(F)cc2)C[C@@H]1C,-6.33% (inactive)
15,C[C@@H]1CN([C@@H](C)CO)C(=O)Cc2cc(NC(=O)CCCN(C)C)ccc2O[C@@H]1CN(C)Cc1ccc(-c2ccccc2)cc1,86.8% (active)
16,COc1ccc(C#Cc2ccc3c(c2)[C@]2(C(=O)N3)[C@H](C(=O)N3CCCCCCC3)[C@H]3C(=O)O[C@H](c4ccccc4)[C@H](c4ccccc4)N3[C@@H]2c2ccc(O)cc2)cc1,0.035% (inactive)
17,COCc1c(C(=O)OCC(=O)Nc2ccc(OC(F)F)cc2)oc2ccccc12,-1.64% (inactive)
18,COCC(=O)N(C)C[C@@H]1Oc2ncc(C#Cc3ccccc3OC)cc2C(=O)N([C@@H](C)CO)C[C@H]1C,0.963% (inactive)
19,CS(=O)(=O)N1[C@H](C(=O)NCc2ccncc2)[C@@H](CO)[C@@H]2Cn3c(ccc(C4=CCCCC4)c3=O)[C@@H]21,-1.92% (inactive)
20,CC(=O)N1[C@@H](CO)[C@H](c2ccccc2)[C@@H]1CN(C(=O)c1ccccc1)C(C)C,-18% (inactive)
21,COc1ccccc1S(=O)(=O)N1C[C@@H]2N[C@H](C1)C2c1ccc(-c2cccc(C)c2)cc1 (stereo partly specified),56.8% (active) and 37.8% (inactive)

row,Structure (SMILES),inhibition
1,COc1ccccc1C#Cc1ccc([C@@H]2[C@H](CO)N3CCCCN(C(=O)C4CC4)C[C@@H]23)cc1,38.4% (inactive)
2,Nc1ccc(OCC(O)C[n+]2ccc(CCS(=O)(=O)[O-])cc2)cc1 (stereo unspecified),58.1% (active)
3,O=C1c2ccccc2-c2ncnc3c(N4CCOCC4)cc(N4CCOCC4)c1c23,3.29% (inactive)
4,O=C(/C=C/c1cn(-c2ccccc2)nc1-c1ccc2c(c1)OCCO2)NCCCN1CCOCC1,50.5% (active)
5,Cc1oc2c(c1C(=O)N1CCOCC1)C(=O)c1ccccc1C2=O,-120% (inactive)
6,COc1cccc(NC(=O)N[C@H]2C=C[C@H](CC(=O)NCc3ccccn3)O[C@@H]2CO)c1,-25.9% (inactive)
7,C[C@H]1CN([C@@H](C)CO)C(=O)c2cc(NC(=O)CCC(F)(F)F)ccc2O[C@H]1CN(C)Cc1ccc(C(=O)O)cc1,-6.5% (inactive)
8,O=C(C[C@H]1CC[C@H](NC(=O)Nc2ccccc2F)[C@@H](CO)O1)NCc1ccccc1,-8.56% (inactive)
9,COc1ccc(CN(C)C[C@@H]2OCCCC[C@@H](C)Oc3ccc(NS(=O)(=O)c4ccc(C)cc4)cc3C(=O)N([C@@H](C)CO)C[C@H]2C)cc1,21% (inactive)
10,CCN(CC(=O)Nc1ccc(NC(C)=O)cc1)C(=O)C1CC(=O)N(Cc2ccc(C)cc2)C1 (stereo unspecified),-6.68% (inactive)
11,Cc1ccc(-c2ccc3c(c2)O[C@@H](CN(C)C(=O)CC2CC2)[C@@H](C)CN([C@@H](C)CO)S3(=O)=O)cc1,18.4% (inactive)
12,Cc1c(CCOC(=O)c2cc([N+](=O)[O-])ccc2Cl)sc[n+]1CCCCS(=O)(=O)[O-],-6.18% (inactive)
13,CO[C@H]1CN(C)C(=O)c2ccc(NC(=O)c3cnccn3)cc2OC[C@H](C)N(C)C[C@@H]1C,2.76% (inactive)
14,CCN1CCCC1CNC(=O)c1cc2cc(OC)c(OC)cc2[nH]1 (stereo unspecified),2.51% (inactive)
15,CC(C)[C@@H](C)/C=C/[C@@H](C)[C@H]1CC[C@@H]2[C@]1(C)CCC1[C@]23C=C[C@]2(C[C@@H](O)CC[C@]12C)N(c1ccc([N+](=O)[O-])cn1)O3 (stereo partly specified),73.5% (active)
16,CN(C)C(=O)c1cccc(-c2cnc3c(NC=O)cc(-c4ccc(C(=O)N5CCOCC5)cc4)cn23)c1,-29% (inactive)
17,C[C@@H]1CN([C@H](C)CO)C(=O)c2cc(NS(=O)(=O)c3cccs3)ccc2O[C@@H](C)CCCCO[C@@H]1CN(C)S(=O)(=O)c1cccs1,-0.96% (inactive)
18,Cc1cc(N2CCOCC2)nc2ccc(NC(=S)N3CCN(Cc4ccccc4)CC3)cc12,-21.2% (inactive)
19,COc1ccc(S(=O)(=O)N2CC[C@@H]3[C@@H](CO)Nc4ccc(C#Cc5cccnc5)cc4[C@@H]32)cc1,0.847% (inactive)
20,CC(=O)N(C)C[C@H]1[C@H](c2ccc(C3=CCCCC3)cc2)[C@H](CO)N1CC1CC1,17.9% (inactive)
21,COc1ccc(-c2cn(CC[C@H]3CC[C@@H](NC(=O)CCN4CCCCC4)[C@H](CO)O3)nn2)cc1,-7.25% (inactive)

row,Structure (SMILES),inhibition
1,CC(C)NC(=O)N(C)C[C@H]1Oc2ccc(N(C)C)cc2C(=O)N([C@@H](C)CO)C[C@H]1C,-18.9% (inactive)
2,CC(C)NC(=O)N(C)C[C@H]1OCCCC[C@H](C)Oc2ccc(NS(=O)(=O)c3ccc(Cl)cc3)cc2C(=O)N([C@@H](C)CO)C[C@H]1C,15.1% (inactive)
3,O=C(C[C@@H]1CC[C@@H]2[C@H](COC[C@H](O)CN2S(=O)(=O)c2ccc(Cl)cc2)O1)N[C@@H]1CCN(Cc2ccccc2)C1,17.8% (inactive)
4,CCN(CC)C(=O)CC(c1ccc2c(c1)OCO2)c1c(OC)cc(OC)c2c(-c3ccccc3)cc(=O)oc12 (stereo unspecified),-104% (inactive)
5,CC(=O)N(C)C[C@@H]1Oc2cc(-c3ccncc3)ccc2S(=O)(=O)N([C@@H](C)CO)C[C@H]1C,3.3% (inactive)
6,CCN(CC)CCC(c1ccc2c(c1)OCO2)c1c(OC)cc(OC)c2c(-c3ccccc3)cc(=O)oc12 (stereo unspecified),54.9% (active)
7,CN(C)C(=O)C[C@@H]1C[C@H]2c3cc(NC(=O)Nc4ccccc4F)ccc3O[C@H]2[C@@H](CO)O1,-10% (inactive)
8,CS(=O)(=O)N1[C@H](C#N)[C@H](c2ccc(C#CC3CC3)cc2)[C@H]1CO,-26.1% (inactive)
9,O=C(C1CCCC1)N1[C@H](CO)[C@H]2c3ccccc3N(S(=O)(=O)c3ccccc3)C[C@H]21,-8.44% (inactive)
10,O=C(C[C@@H]1C[C@@H]2c3cc(NC(=O)Nc4ccccc4F)ccc3O[C@@H]2[C@H](CO)O1)NCCc1ccccc1,2.98% (inactive)
11,C[C@@H]1CN([C@@H](C)CO)C(=O)CCCn2nncc2CO[C@H]1CN(C)C(=O)Nc1ccc(C(F)(F)F)cc1,-10.9% (inactive) and -1.52% (inactive)
12,Cc1cccc(N(C)C(=O)c2cc3c(=O)[nH]c4ccc(C)cc4c3s2)c1,-6.65% (inactive)
13,C[C@H](NC(=O)C[C@@H]1C=C[C@H](NC(=O)CN2CCOCC2)[C@H](CO)O1)c1ccccc1,3.29% (inactive)
14,Cc1nc(N=C(N)N)nc2c(C)cccc12,81.9% (active)
15,CC(C)NC(=O)N(C)C[C@H]1OCCCC[C@H](C)Oc2ccc(NC(=O)Nc3ccc(C(F)(F)F)cc3)cc2C(=O)N([C@H](C)CO)C[C@@H]1C,-13.2% (inactive)
16,C[C@@H]1CCCCO[C@H](CN(C)C(=O)CCCN(C)C)[C@H](C)CN([C@@H](C)CO)C(=O)c2cc(NS(=O)(=O)c3ccc(Cl)cc3)ccc2O1,52.5% (active)
17,CO[C@H]1CN(C)C(=O)c2ccc(NC(=O)c3cccc(F)c3)cc2OC[C@@H](C)N(C(C)=O)C[C@@H]1C,3.49% (inactive)
18,COC(=O)N(C)C[C@@H]1OCc2cnnn2CCCC(=O)N([C@@H](C)CO)C[C@@H]1C,0.525% (inactive) and 0.31% (inactive)
19,C[C@H]1CN([C@@H](C)CO)C(=O)Cc2cc(NC(=O)CCCN(C)C)ccc2O[C@@H]1CN(C)Cc1ccc(-c2ccccc2)cc1,48.7% (inactive)
